Experiment in all cases: NCI-60 one-dose screen, 48 h (100 = growth as untreated, 0 = no growth, -100 = all killed)
Details in all cases: 10 µM unless noted

The subject of test [1] is T-47D breast.
Test [2] relates to BT-549 breast.
Test [3] relates to MDA-MB-435 melanoma.
Test [4] has as its system SW-620 colon.
Test [5] concerns MCF7 breast.
For test [6], the system named is HCT-116 colon.
Test [7] has as its system HCC-2998 colon.
Test [8] has as its system KM12 colon.

About 83,000 compounds went through this panel and 20% of them were active in at least one assay; those are over-represented in the sample as a whole.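 Compound tested at a single concentration for 48 hours in 96-well plates; a percent growth value below 10 was scored as active.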 A number with no mark means an inactive call. Active and inactive are the calls of the source.

Consider 14 molecules from PubChem BioAssay (NCI).

As to `NC(=S)N1N=C(c2ccc(Cl)cc2)CC1c1cc2ccccc2[nH]c1=O` (configuration not stated), the growth in test [1] is 89.2%; in test [2], 102%; in test [3], 104%; in test [4], 108%; in test [5], 95.5%; in test [6], 103%. In addition, the figures for the growth in test [7] and in test [8] were 111% and 114%, respectively.

Regarding `CC(C)(C)c1ccc(C(=O)Nc2sc3cc(O)ccc3c2C(N)=O)cc1`, the growth in test [1] is 61.5%; in test [2], 85.4%; in test [3] it was 83.9%; in test [4] it was 53.6%; in test [5], 44%; in test [6], 74%. Moreover, the growth in test [7] was 88.2%; in test [8], 34.6%.

As to `CCCCCCCC/C=C/CCCCCCCC1=NC(C)(C)CN1c1ccccc1`, the growth in test [1] was 81.2%; in test [2] it was 105%; in test [3] it was 50.3%; in test [4], 82%; in test [5] it was 86.3%; in test [6], 62.8%. The growth in test [7] was 103%; in test [8] it was 105%.

For the molecule `CCOC(=O)C#Cc1c(C(=O)OCC)nnn1[C@@H]1O[C@H](COC(C)=O)[C@@H](OC(C)=O)[C@H]1OC(C)=O`, the growth was 60.2% in test [1]; 111% in test [2]; 104% in test [3]; 13.6% in test [4]; 41.8% in test [5]; 92.4% in test [6]. For the same molecule, the growth is 105% in test [7] and 109% in test [8].

Regarding `CO[C@H](C(=O)[C@@H](O)[C@@H](C)O)[C@@H]1Cc2cc3cc(O[C@H]4C[C@@H](O[C@H]5C[C@@H](O)[C@H](O)C(C)O5)[C@H](O)C(C)O4)c(C)c(O)c3c(O)c2C(=O)[C@H]1O[C@H]1C[C@@H](O[C@H]2C[C@@H](O[C@H]3C[C@](C)(O)C(=O)C(C)O3)[C@@H](O)C(C)O2)[C@H](O)C(C)O1` (some centres not stated), the growth in test [1] was -8.49% (active); in test [2] it was -24.5% (active); in test [3] it was -41.3% (active); in test [4], 8.29% (active); in test [5], 6.66% (active); in test [6] it was 4.55% (active). For the same molecule, the growth is -9.52% (active) in test [7] and 1.23% (active) in test [8].

With `CCOC(=O)c1ccc2c(c1)[n+](=O)c(C(=O)c1ccc3ccccc3c1)c(C(F)(F)F)n2[O-]`, the growth is -91.1% (active) in test [1]; -48.5% (active) in test [2]; -78% (active) in test [3]; -89.6% (active) in test [4]; -93.1% (active) in test [5]; -100% (active) in test [6]. Besides, the growth in test [7] is -97.6% (active); in test [8] it was -92% (active).

Take `O=C(Nc1ccc(Br)cc1)Nc1cccc(Br)c1`: the growth in test [1] is -10.5% (active); in test [2], 58.2%; in test [3], 47.4%; in test [4], 29%; in test [5], 13.3%; in test [6], 27.5%. The growth in test [7] was 27.6%; in test [8] it was 13.2%.

Turning to `COc1cc2ncnc(Nc3ccc(S(=O)(=O)Nc4cc(C)on4)cc3)c2cc1OCCCN1CCN(c2ccc([N+](=O)[O-])cc2)CC1`, the growth in test [1] was 102%; in test [2] it was 109%; in test [3] it was 103%; in test [4], 105%; in test [5] it was 106%; in test [6] it was 109%. The growth in test [7] was 111%; in test [8], 106%.

Regarding `CC(=O)Nc1c(Br)cc2c(c1Br)Cc1cc(Br)ccc1-2`, the growth in test [1] is 38.9%; in test [2], 77.3%; in test [3], 69.3%; in test [4], 41.7%; in test [5], 59.9%; in test [6], 46.6%. Also, the growth in test [7] was 102%; in test [8] it was 59.6%.

Regarding `CN1C(=O)C(C(=O)/C=C/c2ccccc2C(=O)O)C(=O)N(C)C1=O`, the growth is 89.2% in test [1]; 90.4% in test [2]; 101% in test [3]; 109% in test [4]; 112% in test [5]; 97.3% in test [6]. Further, the growth in test [7] was 116%; in test [8], 104%.

Regarding `c1ccc(CCn2cccc2)nc1`, the growth is 94.7% in test [1]; 106% in test [2]; 114% in test [3]; 117% in test [4]; 101% in test [5]; 101% in test [6]. Further, the figures for the growth in test [7] and in test [8] were 96.7% and 103%, respectively.

As to `CS(=O)(=O)c1ccc(C(=O)N/N=C/c2ccccc2Cl)cc1`, the growth in test [1] is 87.5%; in test [2] it was 92.7%; in test [3], 106%; in test [4] it was 97.3%; in test [5], 93.3%; in test [6], 94.3%. Besides, the growth was 95.8% in test [7] and 100% in test [8].

Take `CC(C)(C)[Si](C)(C)OC1[C@@H](O[Si](C)(C)C(C)(C)C)[C@@H](CNC(=O)NC(=O)NC(=O)CI)O[C@H]1n1cnc2c(NC(=O)Nc3ccccc3)ncnc21` (some centres not stated): the growth in test [1] is 87.5%; in test [2] it was 97.3%; in test [3], 93.2%; in test [4], 76.1%; in test [5] it was 70.8%; in test [6] it was 38.5%. For the same molecule, the growth is 99.4% in test [7] and 32.9% in test [8].

Turning to `CC(=O)Nc1ccc(/C=N/N2CCCCCC2)cc1`, the growth was 100% in test [1]; 91.5% in test [2]; 95.6% in test [3]; 100% in test [4]; 92.2% in test [5]; 99.5% in test [6]. Besides, the results for the growth in test [7] and in test [8] were 109% and 97.8%, respectively.
